Measured values from PubChem BioAssay AID1863 (Southern Research Specialized Biocontainment Screening …, 2009).
About 480 (0.16%) of roughly 300,000 compounds were called active.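 Rule for the calls: active = inhibition over 29.93%, a cutoff 3 SD above the screen mean, later confirmed by dose response; inconclusive = inhibition over 29.93% but no dose response follow-up; inactive = inhibition at most 29.93% or unconfirmed.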 The list is a sample of the results. Entries with a potency or affinity are not part of this list.

Assay: PhoP-dependent GFP reporter repression – Salmonella Typhimurium, primary screen (AID 1863);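 note: 0% = low Mg2+ inducing control and 100% = high Mg2+ repressing control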
Conditions: S. Typhimurium PhoP-regulated promoter GFP reporter, 4 h; at 50 µM; stronger effect = higher value

inhibition, inactive:
CCOc1cccc(C(=O)NNC(=O)CCC(=O)O)c1 4.57%
NC(=O)c1ccccc1OCC(=O)N1CCCc2ccccc21 -3.13%
Clc1ccc2nc(C3CCN(Cc4ccccc4)CC3)[nH]c2c1 18.6%
Cc1ccc(CN2CCC(c3nc4ccc(Cl)cc4[nH]3)CC2)cc1 22.6%
COc1ccc(Oc2ncnc3sccc23)cc1 9.87%
Cc1cc(=O)oc2cc(OCC3CC(c4ccc(Br)cc4)=NO3)ccc12 (centres undefined) -2.2%
Cc1ccc(Cl)cc1NC(=O)C1C2CCC(O2)C1C(=O)O (centres undefined) -0.09%
Fc1cccc(/C=N/Nc2ccccn2)c1 10.3%
FC(F)(F)c1ccc(N/N=C/c2cccnc2)nc1 -0.8%
CCOc1cc(C2C(C(=O)c3ccccc3)=C(C(=O)OC)Nc3nnnn32)ccc1O (centres undefined) -7.95%
CCOc1ccc(NC(=O)Cn2c(=O)oc3cc(Cl)ccc32)cc1 -5.34%
CC(O)(c1ccccc1)C(c1ccccc1)C1CCCCN1 (centres undefined) 5.86%
OC(c1cc(C(F)(F)F)nc2c(C(F)(F)F)cccc12)C1CCCCN1 (centres undefined) -7.43%
FC(F)(F)c1cc(-c2ccccc2)nc(NC2CCCC2)n1 2.27%
O[C@@H](c1cc(C(F)(F)F)nc2c(C(F)(F)F)cccc12)[C@H]1CCCCN1 9.26%
Cc1ccccc1CN1[C@@H]2c3ccccc3C[C@@H]2OCCS1(=O)=O 5.91%
Nn1c(SCC(=O)Nc2ccc3c(c2)OCO3)nncc1=O -10%
Cc1cccnc1NC(=O)c1ccc2c(c1)OCO2 5.72%
O=[N+]([O-])c1ccc(O)c2cccnc12 4.87%
CN(Cc1cc([N+](=O)[O-])c2cccnc2c1O)C1CCCCC1 24.8%
O=[N+]([O-])c1cc([N+](=O)[O-])c2cccnc2c1Oc1ccccc1O 11.2%
O=[N+]([O-])c1cccc2c(Cl)ccnc12 -15%
O=[N+]([O-])c1ccc(Cl)c2cccnc12 2.44%
O=[N+]([O-])c1ccc(O)c2ncccc12 -0.36%
Nc1nonc1C(=O)NCCNC(=O)c1cccs1 17.7%
O=C(O)C1CCN(C(=O)COc2ccc3c4c(c(=O)oc3c2)CCCC4)CC1 4.17%
COc1ccc(N2CCN(c3oc(-c4ccco4)nc3C#N)CC2)cc1 26.4%
COc1cc(S(=O)(=O)n2ccnc2)ccc1Br -8.94%
O=C(NCC1CCCO1)C(C(=O)c1ccc(F)cc1)n1ccccc1=O (centres undefined) 2.45%
COc1ccc(S(=O)(=O)n2oc(=O)cc2-c2ccccc2)cc1 -4.7%
CCN(CC)C(=S)Nc1ccc([N+](=O)[O-])cc1 3.9%
Oc1ccc(Cl)cc1CNc1ccccn1 14.1%
Oc1ccc(Cl)cc1CNn1cnnc1 18.7%
O=C(c1cc2c(=O)oc3ccccc3c2s1)N1CCOCC1 2%
CCOC(=O)NCC(C#CCN(CC)CC)N(CC)CC (centres undefined) 4.11%
O=C(O)CSc1cc(NS(=O)(=O)c2ccc(Cl)cc2)c2ccccc2c1O -5.26%
O=C(O)CSc1cc(NS(=O)(=O)c2ccc(Br)cc2)c2ccccc2c1O 0.22%
CC(C)Oc1ccc(C(=O)OC(C)C(=O)Nc2nc(-c3cccc([N+](=O)[O-])c3)cs2)cc1 (centres undefined) 3.69%
COc1ccc(CN2C3CCC2CC(NC(=O)c2cccc(F)c2)C3)cc1 (centres undefined) 5.59%
Cc1ccc(C23CC4CC(CC(CN)(C4)C2)C3)cc1 26.1%
NCC12CC3CC(C1)CC(c1ccc(Cl)cc1)(C3)C2 10.5%
CCOC(=O)N1CCN(C(=O)c2ccc(NS(C)(=O)=O)cc2)CC1 12.6%
O=C(NCCc1ccccc1)c1ccc(-c2ccc(F)cc2)o1 0.73%
CCSc1nc(N2CCOCC2)c2ccccc2n1 -4.32%
COc1cc(NC(=O)Cn2ccsc2=N)c(C)cc1[N+](=O)[O-] 0.16%
CCc1ccc2[nH]c3nc(N/N=C/c4cccc(O)c4)nnc3c2c1 1.71%
Oc1ccc(/C=N\Nc2nncc(-c3ccccc3)n2)cc1 1.9%
CC(=O)N/N=C/c1c(C)[nH]n(-c2ccccc2)c1=O 3.32%
COc1ccc(S(=O)(=O)NCC(=O)N(CC(=O)NCc2ccco2)Cc2ccc(F)cc2)cc1 6.01%
Oc1ccccc1Nc1ccccn1 0.2%
c1ccc(Nc2ccccn2)nc1 -3.66%
CCCc1[nH]nc2c1C(c1ccc(OC)c(Cn3nnc4ccccc43)c1)C(C#N)=C(N)O2 (centres undefined) 6.36%
CC(C)(C)OC(=O)N1CCN(C(=O)c2[nH]cnc2C(=O)N[C@@H](Cc2ccccc2)C(=O)OCc2ccccc2)CC1 7.86%
COc1ccc(OC)c(N2C(N)=NC(N)=NC23CCCC3)c1 -1.52%
COc1cccc(C(=O)Nc2nnc(-c3cccs3)o2)c1 8.85%
O=C(Nc1nnc(-c2cccs2)o1)c1cccc(C(F)(F)F)c1 -1.86%
N=c1n(CC(=O)c2cccs2)c2ccccc2n1Cc1ccccc1 -1.64%
CCn1c(=N)n(CC(=O)c2ccc(Br)s2)c2ccccc21 9.45%
Cc1nc2ccc(S(=O)(=O)NCC(=O)Nc3cccc(F)c3)cc2s1 0.67%
Nc1c(Cl)ncnc1N/N=C/c1ccc2ccccc2n1 -18.8%
Nc1c(Cl)ncnc1N/N=C/c1ccncc1 -8.59%
Cc1cc(CNC(=O)C2CCC(=O)N(Cc3cccc(C(F)(F)F)c3)C2)no1 (centres undefined) 8.7%
Cn1c(=O)c(=O)n(C)c2cc(S(=O)(=O)N3CCN(c4cccc(C(F)(F)F)c4)CC3)ccc21 -8.38%
COc1cccc(N(CC(=O)NC(C)c2ccccc2)S(C)(=O)=O)c1 (centres undefined) -3.79%
